# Values without a mark were called inactive. How the calls were made is not given here.
# Test system: Botulinum neurotoxin type F light chain protease (Clostridium botulinum)
# Test: Botulinum neurotoxin type F light chain protease inhibition, multiplex microsphere flow cytometry, validation set (AID 588459)
# Conditions: multiplex microsphere protease substrate cleavage assay, at 10 µM, stronger effect = higher value
row,SMILES,inhibition [%]
1,COc1ccccc1C(=O)c1cc2ccc(O)cc2oc1=O,-0.4
2,CCN(CC)c1ccc([C@H]2[C@@H]3CCCC[C@]3(O)CCN2CC(=O)NCc2ccco2)cc1,-1.2
3,CC(C)CC1c2[nH]c3ccccc3c2CCN1C(=O)CCC(=O)N(C)C (stereo not drawn),1.9
4,CCc1cccc2c3c([nH]c12)C(CC)(CC(=O)O)OCC3 (stereo not drawn),-3.9
5,CC(C)NNC(=O)c1ccncc1,1.2
6,CC12CN3CC(C)(CN(C1)C3c1ccc(Cl)cc1Cl)C2=O (stereo not drawn),-0.6
7,COc1cc(COc2ccc3c(C)c(Cc4ccccc4)c(=O)oc3c2)cc(OC)c1OC,3.5
8,Cn1c(=O)c2c(ncn2CCO)n(C)c1=O,1.2
9,O=C(CSCc1ccccc1)NCCCN1CCOCC1,-2.9
10,O=C(O)/C=C/c1cccc(OCc2ccccc2)c1,-2.1
11,OC(C#CCN1CCCC1)(c1ccccc1)c1cccnc1 (stereo not drawn),-1
12,CC(C)CN1CC(C(=O)O)CC1=O (stereo not drawn),3.8
13,Cc1cccc(NC(=O)c2cc3ccccc3o2)c1,1.3
14,Cc1coc2c1c(C)cc1oc(=O)c(Cc3ccccc3)c(C)c12,1.9
15,O=C(OCC(O)C(O)COC(=O)c1ccccc1)c1ccccc1 (stereo not drawn),-0.4
16,C[C@]12CC[C@@H]3c4cc(O)c(O)cc4CC[C@H]3[C@@H]1CC[C@@H]2O,-1
17,CC(=O)CCc1c(C)c2cccc(C)c2[nH]c1=O,4.3
18,C[C@]12CC[C@@H]3c4ccc(O)cc4C(=O)C[C@H]3[C@@H]1CC[C@@H]2O,1.2
19,Cc1cccc(-n2c(Cc3ccccc3)n[nH]c2=S)c1,-1.9
20,O=C(O)CCC(=O)c1ccc(-c2ccccc2)cc1,-4.5

row,SMILES,inhibition [%]
1,COc1ccc(-c2cc3cc(OC)c(OC)cc3c(C)n2)cc1,-3.3
2,CC12CCC(C(=O)N(CCC#N)CCC#N)(CC1=O)C2(C)C (stereo not drawn),2.1
3,CC(=O)c1c(N)nc2n(c1=O)CCCCC2,-2.9
4,Cn1nc(-c2ccccn2)nc2c(=O)n(C)c(=O)nc1-2,-0.9
5,CC[C@]1(O)C[C@@H]2CN(CCc3c([nH]c4ccccc34)[C@@](C(=O)OC)(c3cc4c(cc3OC)N(C)[C@H]3[C@@](O)(C(=O)OC)[C@H](OC(C)=O)[C@]5(CC)C=CCN6CC[C@]43[C@@H]65)C2)C1,16.1
6,COc1ccc(CCN(C)CC(=O)Nc2cc(C)nc3ccccc23)cc1OC,0.4
7,COc1ccc2nc(S(=O)Cc3ncc(C)c(OC)c3C)[nH]c2c1 (stereo not drawn),4.3
8,CC(=O)N[C@@H](CS)C(=O)O,5.5
9,Cc1cc(O)c2/c(=N\N)c(-c3csc(C)n3)coc2c1,-0.4
10,CCOC(=O)c1cccc(C(=O)OCC)n1,3.1
11,CC(C)N1C(=O)/C(=C\c2nc3ccccc3c(=O)[nH]2)c2ccccc21,-0.2
12,Cc1ccc2c(c1)C(O)(c1c(C)[nH]c3ccccc13)C(=O)N2 (stereo not drawn),-4.4
13,COc1ccc2cc(-c3nc4ccccc4n3C)c(=O)oc2c1,2
14,CC12CCC(C(=O)N3CCc4ccccc43)(CC1=O)C2(C)C (stereo not drawn),0.6
15,CC[N+]1(C)CC2CCC(C)(C1)C2(C)C (stereo not drawn),1.1
16,CCCCC[C@H](O)/C=C/[C@@H]1[C@@H](C/C=C\CCCC(=O)O)[C@H]2CO[C@@H]1C2,0.5
17,O=C(/C=C/Sc1ccccc1)c1ccccc1,-0.5
18,S=C(c1ccc2c(c1)OCO2)N1CCCCC1,1.1
19,O=C(O)c1cnccn1,-5.5

# Biological target: Botulinum neurotoxin type A (Clostridium botulinum) (UniProt P0DPI0)
# Test: BoNT/A light chain protease inhibitors, biochemical, multiplex microsphere flow cytometry, validation set (AID 588460)
# Conditions: at 10 µM, stronger effect = higher value
# Chain of Botulinum neurotoxin type A (Clostridium botulinum) (P0DPI0 whole entry, looked up): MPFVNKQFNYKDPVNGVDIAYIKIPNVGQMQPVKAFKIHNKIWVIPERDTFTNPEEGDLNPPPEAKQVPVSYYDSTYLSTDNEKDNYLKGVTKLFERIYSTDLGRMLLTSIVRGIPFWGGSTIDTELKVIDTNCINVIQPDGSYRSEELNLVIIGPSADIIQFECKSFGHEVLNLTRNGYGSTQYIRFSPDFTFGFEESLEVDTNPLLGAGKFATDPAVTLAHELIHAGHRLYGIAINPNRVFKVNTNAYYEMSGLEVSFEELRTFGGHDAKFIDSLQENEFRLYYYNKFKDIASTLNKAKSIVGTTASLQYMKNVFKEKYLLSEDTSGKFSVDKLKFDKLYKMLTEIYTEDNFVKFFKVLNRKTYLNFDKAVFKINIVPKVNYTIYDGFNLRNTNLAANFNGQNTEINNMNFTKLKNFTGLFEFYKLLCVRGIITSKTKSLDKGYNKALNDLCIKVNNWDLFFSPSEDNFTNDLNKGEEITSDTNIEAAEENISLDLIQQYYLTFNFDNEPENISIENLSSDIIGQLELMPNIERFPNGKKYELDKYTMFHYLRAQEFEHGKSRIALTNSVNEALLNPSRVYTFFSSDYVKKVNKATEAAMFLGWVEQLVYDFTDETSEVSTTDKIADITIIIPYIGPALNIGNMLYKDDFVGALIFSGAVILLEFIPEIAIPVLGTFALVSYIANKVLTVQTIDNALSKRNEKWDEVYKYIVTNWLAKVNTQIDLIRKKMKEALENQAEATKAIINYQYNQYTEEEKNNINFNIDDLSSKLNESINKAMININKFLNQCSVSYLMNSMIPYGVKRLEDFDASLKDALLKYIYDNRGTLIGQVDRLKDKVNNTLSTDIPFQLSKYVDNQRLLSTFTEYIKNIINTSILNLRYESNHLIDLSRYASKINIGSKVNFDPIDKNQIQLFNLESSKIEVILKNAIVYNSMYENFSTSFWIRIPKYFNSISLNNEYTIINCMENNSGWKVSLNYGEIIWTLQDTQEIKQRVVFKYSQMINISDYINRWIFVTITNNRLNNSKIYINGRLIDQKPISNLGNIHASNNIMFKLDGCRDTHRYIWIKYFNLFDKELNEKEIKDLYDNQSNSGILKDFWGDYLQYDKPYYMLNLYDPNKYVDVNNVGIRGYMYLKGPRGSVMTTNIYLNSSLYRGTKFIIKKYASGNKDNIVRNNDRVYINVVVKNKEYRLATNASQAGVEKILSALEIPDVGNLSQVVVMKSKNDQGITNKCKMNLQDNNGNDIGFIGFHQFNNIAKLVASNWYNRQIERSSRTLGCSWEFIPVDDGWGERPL
row,SMILES,inhibition [%]
1,COc1ccccc1C(=O)c1cc2ccc(O)cc2oc1=O,0.1
2,CCN(CC)c1ccc([C@H]2[C@@H]3CCCC[C@]3(O)CCN2CC(=O)NCc2ccco2)cc1,0.9
3,CC(C)CC1c2[nH]c3ccccc3c2CCN1C(=O)CCC(=O)N(C)C (stereo not drawn),-0.3
4,CCc1cccc2c3c([nH]c12)C(CC)(CC(=O)O)OCC3 (stereo not drawn),-0.3
5,CC(C)NNC(=O)c1ccncc1,1.3
6,CC12CN3CC(C)(CN(C1)C3c1ccc(Cl)cc1Cl)C2=O (stereo not drawn),0.5
7,COc1cc(COc2ccc3c(C)c(Cc4ccccc4)c(=O)oc3c2)cc(OC)c1OC,0.9
8,Cn1c(=O)c2c(ncn2CCO)n(C)c1=O,-1.8
9,O=C(CSCc1ccccc1)NCCCN1CCOCC1,-0.9
10,O=C(O)/C=C/c1cccc(OCc2ccccc2)c1,-0.9
11,OC(C#CCN1CCCC1)(c1ccccc1)c1cccnc1 (stereo not drawn),-1
12,CC(C)CN1CC(C(=O)O)CC1=O (stereo not drawn),-1.3
13,Cc1cccc(NC(=O)c2cc3ccccc3o2)c1,-0.4
14,Cc1coc2c1c(C)cc1oc(=O)c(Cc3ccccc3)c(C)c12,-0.5
15,O=C(OCC(O)C(O)COC(=O)c1ccccc1)c1ccccc1 (stereo not drawn),0.6
16,C[C@]12CC[C@@H]3c4cc(O)c(O)cc4CC[C@H]3[C@@H]1CC[C@@H]2O,1
17,CC(=O)CCc1c(C)c2cccc(C)c2[nH]c1=O,0.8
18,C[C@]12CC[C@@H]3c4ccc(O)cc4C(=O)C[C@H]3[C@@H]1CC[C@@H]2O,-1.3
19,Cc1cccc(-n2c(Cc3ccccc3)n[nH]c2=S)c1,-0.5
20,O=C(O)CCC(=O)c1ccc(-c2ccccc2)cc1,-1.1

row,SMILES,inhibition [%]
1,COc1ccc(-c2cc3cc(OC)c(OC)cc3c(C)n2)cc1,1.2
2,CC12CCC(C(=O)N(CCC#N)CCC#N)(CC1=O)C2(C)C (stereo not drawn),-1.2
3,CC(=O)c1c(N)nc2n(c1=O)CCCCC2,-1
4,Cn1nc(-c2ccccn2)nc2c(=O)n(C)c(=O)nc1-2,2.9
5,CC[C@]1(O)C[C@@H]2CN(CCc3c([nH]c4ccccc34)[C@@](C(=O)OC)(c3cc4c(cc3OC)N(C)[C@H]3[C@@](O)(C(=O)OC)[C@H](OC(C)=O)[C@]5(CC)C=CCN6CC[C@]43[C@@H]65)C2)C1,3.4
6,COc1ccc(CCN(C)CC(=O)Nc2cc(C)nc3ccccc23)cc1OC,0.9
7,COc1ccc2nc(S(=O)Cc3ncc(C)c(OC)c3C)[nH]c2c1 (stereo not drawn),1.7
8,CC(=O)N[C@@H](CS)C(=O)O,-0.8
9,Cc1cc(O)c2/c(=N\N)c(-c3csc(C)n3)coc2c1,-1
10,CCOC(=O)c1cccc(C(=O)OCC)n1,-0.6
11,CC(C)N1C(=O)/C(=C\c2nc3ccccc3c(=O)[nH]2)c2ccccc21,-0.6
12,Cc1ccc2c(c1)C(O)(c1c(C)[nH]c3ccccc13)C(=O)N2 (stereo not drawn),-1.6
13,COc1ccc2cc(-c3nc4ccccc4n3C)c(=O)oc2c1,1.8
14,CC12CCC(C(=O)N3CCc4ccccc43)(CC1=O)C2(C)C (stereo not drawn),-0.7
15,CC[N+]1(C)CC2CCC(C)(C1)C2(C)C (stereo not drawn),-0.5
16,CCCCC[C@H](O)/C=C/[C@@H]1[C@@H](C/C=C\CCCC(=O)O)[C@H]2CO[C@@H]1C2,-0.1
17,O=C(/C=C/Sc1ccccc1)c1ccccc1,-0.8
18,S=C(c1ccc2c(c1)OCO2)N1CCCCC1,-1.6
19,O=C(O)c1cnccn1,-1.6

# — PubChem BioAssay
